According to PubChem BioAssay (EPA / NIEHS):
Values joined by “and” are separate entries in the source; they are usually repeats but may differ in a detail not shown here. Equal entries are not always repeated. Records with an inconclusive call do not appear. Active and inactive are the calls of the source. Rule for the calls, unless noted: active = hit-call score of the fitted dose curve at least 0.9, where 1 is the maximum; inactive = score below 0.9.

Key:
[1] = molecular target: human Retinoid X Receptor beta (RXRb), RXRB (gene 6257) (UniProt P28702); assay: ATG_RXRb_TRANS: Attagene TRANS-FACTORIAL HepG2 Assay for human Retinoid X Receptor beta (RXRb) (AID 2283013; active = hit-call score of the fitted dose curve at least 0.9, where 1 is the maximum)
human Retinoid X Receptor beta (RXRb), RXRB (gene 6257), sequence (P28702 whole entry, looked up, the tested form may be a part): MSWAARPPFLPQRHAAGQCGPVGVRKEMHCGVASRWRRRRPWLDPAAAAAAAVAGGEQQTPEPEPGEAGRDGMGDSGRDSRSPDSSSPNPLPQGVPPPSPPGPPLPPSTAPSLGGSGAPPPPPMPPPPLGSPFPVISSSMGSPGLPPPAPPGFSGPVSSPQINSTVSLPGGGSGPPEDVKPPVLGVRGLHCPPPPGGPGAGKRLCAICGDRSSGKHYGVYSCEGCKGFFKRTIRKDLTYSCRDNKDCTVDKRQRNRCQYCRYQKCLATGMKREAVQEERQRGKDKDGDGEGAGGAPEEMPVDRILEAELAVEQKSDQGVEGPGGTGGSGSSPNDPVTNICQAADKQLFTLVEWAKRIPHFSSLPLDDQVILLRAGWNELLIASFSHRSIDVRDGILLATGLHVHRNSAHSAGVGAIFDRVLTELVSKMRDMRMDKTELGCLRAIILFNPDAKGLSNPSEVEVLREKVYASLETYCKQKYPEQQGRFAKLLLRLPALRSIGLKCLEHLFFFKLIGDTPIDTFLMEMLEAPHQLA
Procedure, shortened: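 HepG2 cells transiently transfected with multiplexed reporter units driven by GAL4-UAS and exogenous chimeric NR-Gal4 proteins; treated 24 h. Reporter mRNA measured by RT-PCR, 6-FAM labelling and capillary electrophoresis; gain-of-signal fitted versus DMSO baseline.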

[2] = molecular target: human Thyroid Receptor alpha (THRa1), THRA (gene 7067) (UniProt P10827); assay: ATG_THRa1_TRANS: Attagene TRANS-FACTORIAL HepG2 Assay for human Thyroid Receptor alpha (THRa1) (AID 2283014; active = hit-call score of the fitted dose curve at least 0.9, where 1 is the maximum)
human Thyroid Receptor alpha (THRa1), THRA (gene 7067), sequence (P10827 whole entry, looked up, the tested form may be a part): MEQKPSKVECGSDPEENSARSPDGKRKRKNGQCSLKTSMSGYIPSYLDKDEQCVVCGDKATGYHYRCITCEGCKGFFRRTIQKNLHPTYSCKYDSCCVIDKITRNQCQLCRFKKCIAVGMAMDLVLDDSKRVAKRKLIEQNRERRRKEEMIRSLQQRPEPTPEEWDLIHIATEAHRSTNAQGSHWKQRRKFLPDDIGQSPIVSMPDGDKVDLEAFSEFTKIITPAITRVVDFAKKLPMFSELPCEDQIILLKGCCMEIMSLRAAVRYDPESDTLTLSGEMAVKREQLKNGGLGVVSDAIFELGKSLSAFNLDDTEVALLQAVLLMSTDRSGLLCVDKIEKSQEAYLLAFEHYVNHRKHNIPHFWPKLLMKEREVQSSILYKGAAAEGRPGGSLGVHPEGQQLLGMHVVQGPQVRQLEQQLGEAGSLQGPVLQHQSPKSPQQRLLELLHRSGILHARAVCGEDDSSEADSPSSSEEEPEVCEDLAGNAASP
Procedure, shortened: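 Transient HepG2 transfection, NR-Gal4 chimera driving GAL4-UAS reporters; 24 h compound exposure; total RNA, oligo(dT) RT, PCR, fluorescent primer extension, capillary electrophoresis. Upward direction vs DMSO control.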

[3] = read-out: E-selectin (Homo sapiens) (UniProt P16581); assay: BSK_3C_Eselectin: BioMAP Diversity Plus: 3C Assay for Eselectin Biomarker Activity (AID 2283015); conditions: primary human endothelial cells (HUVEC); actives raise or lower the signal
Procedure, shortened: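 HUVEC, 3C stimulation; compound exposure 24 h; E-selectin by ELISA; gain- or loss-of-signal fitted bidirectionally vs DMSO baseline.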

[4] = read-out: Interleukin-1 alpha (IL1a), IL1A (gene 3552); assay: BSK_BE3C_IL1a: BioMAP Diversity Plus: BE3C Assay for Interleukin-1 alpha (IL1a) Biomarker Activity (AID 2283016); conditions: primary human bronchial epithelial cells; actives raise or lower the signal
Procedure, shortened: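 Human primary bronchial epithelial cells (BE3C system) were dosed with compound and IL-1a measured by ELISA 24 h later. Activity was fitted bidirectionally against DMSO baseline; cytotoxicity was tracked in parallel cultures by SRB total-protein staining.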

[5] = read-out: Monocyte Chemoattractant Protein-1 (MCP1), CCL2 (gene 6347); assay: BSK_3C_MCP1: BioMAP Diversity Plus: 3C Assay for Monocyte Chemoattractant Protein-1 (MCP1) Biomarker Activity (AID 2283017); conditions: primary human endothelial cells (HUVEC); actives raise or lower the signal
Procedure, shortened: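 HUVEC, 3C system; 24 h chemical exposure; MCP-1 by ELISA; bidirectional curve fit vs DMSO baseline.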

[6] = read-out: Monocyte Chemoattractant Protein-1 (MCP1), CCL2 (gene 6347); assay: BSK_4H_MCP1: BioMAP Diversity Plus: 4H Assay for Monocyte Chemoattractant Protein-1 (MCP1) Biomarker Activity (AID 2283018); conditions: primary human endothelial cells (HUVEC); actives raise or lower the signal
Procedure, shortened: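 Human umbilical vein endothelial cells (4H system) dosed with chemical; MCP-1 measured by ELISA 24 h after dosing. Bidirectional curve fitting against DMSO negative control as baseline; parallel SRB total-protein staining tracks overt cytotoxicity.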

[7] = read-out: Human Leukocyte Antigen - DR isotype (HLADR), HLA-DRA (gene 3122); assay: BSK_3C_HLADR: BioMAP Diversity Plus: 3C Assay for Human Leukocyte Antigen - DR isotype (HLADR) Biomarker Activity (AID 2283019); conditions: primary human endothelial cells (HUVEC); actives raise or lower the signal
Procedure, shortened: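 HUVEC, 3C stimulation, 24 h post-dose; HLA-DR by ELISA; bidirectional curve fit vs DMSO baseline; gain or loss of signal scored.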

[8] = read-out: Interleukin-8 (IL8), CXCL8 (gene 3576); assay: BSK_3C_IL8: BioMAP Diversity Plus: 3C Assay for Interleukin-8 (IL8) Biomarker Activity (AID 2283020); conditions: primary human endothelial cells (HUVEC); actives raise or lower the signal
Procedure, shortened: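 Primary human umbilical vein endothelial cells (3C system) were exposed to test chemical for 24 h, then IL-8 was quantified by ELISA. Responses were fitted bidirectionally against DMSO vehicle as baseline.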

[9] = read-out: Monokine induced gamma interferon (MIG), CXCL9 (gene 4283); assay: BSK_3C_MIG: BioMAP Diversity Plus: 3C Assay for Monokine induced gamma interferon (MIG) Biomarker Activity (AID 2283021); conditions: primary human endothelial cells (HUVEC); actives raise or lower the signal;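 for AC50: MIG protein level measured by immunoassay in the treated endothelial cultures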
Procedure, shortened: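 Primary human umbilical vein endothelial cells in the 3C system were exposed to chemical for 24 h, after which MIG was quantified by ELISA. Activity was fitted bidirectionally against DMSO as negative control and baseline.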

[10] = BSK_3C_SRB: Viability Assessment in the BioMAP Diversity Plus: 3C Assay (AID 2283023); conditions: primary human endothelial cells (HUVEC);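 note: cells read 24 h after compound dosing; fitted both ways against DMSO so a hit may be signal rise or drop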
Procedure, shortened: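 HUVEC, 24 h post-dose; 10% TCA fix, 0.1% SRB stain, A560 nm. Bidirectional curve fit vs DMSO negative control.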

[11] = read-out: Matrix Metallopeptidase 1 (MMP1), MMP1 (gene 4312); assay: BSK_BE3C_MMP1: BioMAP Diversity Plus: BE3C Assay for Matrix Metallopeptidase 1 (MMP1) Biomarker Activity (AID 2283024); conditions: primary human bronchial epithelial cells; actives raise or lower the signal
Procedure, shortened: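 Primary human bronchial epithelial cells were dosed with test chemicals, and MMP1 levels were measured by ELISA 24 h later. Data were fitted bidirectionally against DMSO as the negative control and activity baseline.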

[12] = read-out: Pselectin, SELP (gene 6403); assay: BSK_4H_Pselectin: BioMAP Diversity Plus: 4H Assay for Pselectin Biomarker Activity (AID 2283026); conditions: primary human endothelial cells (HUVEC); actives raise or lower the signal
Procedure, shortened: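 Primary human umbilical vein endothelial cells were exposed to test chemical for 24 h, then cell-surface P-selectin was quantified by ELISA. Activity was fitted bidirectionally against DMSO as negative control and baseline.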

[13] = BSK_4H_SRB: Viability Assessment in the BioMAP Diversity Plus: 4H Assay (AID 2283027); conditions: primary human endothelial cells (HUVEC);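 note: cells exposed to compound for 24 h before staining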;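 for AC50: curves fitted both ways versus DMSO so AC50 may be loss or gain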
Procedure, shortened: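 Human umbilical vein endothelial cells were dosed with chemical and, after 24 h, fixed with 10% TCA, stained with 0.1% sulforhodamine B, and read at 560 nm to give total protein as a cytotoxicity measure. Bidirectional fitting relative to DMSO control.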

[14] = BSK_BE3C_SRB: Viability Assessment in the BioMAP Diversity Plus: BE3C Assay (AID 2283028); conditions: primary human bronchial epithelial cells
Procedure, shortened: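 Primary human bronchial epithelium; chemical dosing, 24 h; 10% TCA fix, 0.1% SRB stain, A560; bidirectional fit vs DMSO baseline.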

[15] = read-out: Thrombomodulin, THBD (gene 7056); assay: BSK_3C_Thrombomodulin: BioMAP Diversity Plus: 3C Assay for Thrombomodulin Biomarker Activity (AID 2283029); conditions: primary human endothelial cells (HUVEC); actives raise or lower the signal
Procedure, shortened: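 Primary human umbilical vein endothelial cells (3C system) were exposed to chemical for 24 h, then thrombomodulin levels were measured by ELISA. Activity was fitted bidirectionally against the DMSO negative control as baseline.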

[16] = read-out: Urokinase-type plasminogen activator receptor (uPAR), PLAUR (gene 5329); assay: BSK_4H_uPAR: BioMAP Diversity Plus: 4H Assay for Urokinase-type plasminogen activator receptor (uPAR) Biomarker Activity (AID 2283030); conditions: primary human endothelial cells (HUVEC); actives raise or lower the signal
Procedure, shortened: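 HUVEC, 24 h post-dose; uPAR by ELISA; bidirectional fit vs DMSO baseline.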

[17] = read-out: Human Leukocyte Antigen - DR isotype (HLADR), HLA-DRA (gene 3122); assay: BSK_BE3C_HLADR: BioMAP Diversity Plus: BE3C Assay for Human Leukocyte Antigen - DR isotype (HLADR) Biomarker Activity (AID 2283032); conditions: primary human bronchial epithelial cells; actives raise or lower the signal
Procedure, shortened: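 Human primary bronchial epithelial cells in the BE3C system were exposed to chemicals for 24 h, after which HLA-DR levels were quantified by ELISA. Activity was fitted bidirectionally, gain or loss of signal, against DMSO as negative control and baseline.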

[18] = BSK_3C_Vis: BioMAP Diversity Plus: 3C Assay for Morphology Visualization (AID 2283025); conditions: primary human endothelial cells (HUVEC);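 note: fitted both ways so gain or loss versus DMSO counts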
Procedure, shortened: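 Human umbilical vein endothelial cells in the 3C system were imaged by light microscopy 24 h after chemical dosing to record cell morphology. Activity was fitted bidirectionally against DMSO as negative control and baseline; the endpoint serves as a background control.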

[19] = read-out: Vascular endothelial growth factor receptor 2 (Homo sapiens) (UniProt P35968); assay: BSK_4H_VEGFRII: BioMAP Diversity Plus: 4H Assay for Vascular endothelial growth factor receptor 2 (VEGFR2) Biomarker Activity (AID 2283031); conditions: primary human endothelial cells (HUVEC); actives raise or lower the signal;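 for AC50: cell-surface VEGFR2 protein level quantified by ELISA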
Procedure, shortened: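 HUVEC (human primary), 4H system; 24 h post-dose; VEGFRII by ELISA; bidirectional curve fit vs DMSO baseline; gain or loss of signal scored.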

[20] = molecular target: human Vitamin D Receptor (VDR), VDR (gene 7421) (UniProt P11473); assay: ATG_VDR_TRANS: Attagene TRANS-FACTORIAL HepG2 Assay for human Vitamin D Receptor (VDR) (AID 2283022; active = hit-call score of the fitted dose curve at least 0.9, where 1 is the maximum)
human Vitamin D Receptor (VDR), VDR (gene 7421), sequence (P11473 whole entry, looked up, the tested form may be a part): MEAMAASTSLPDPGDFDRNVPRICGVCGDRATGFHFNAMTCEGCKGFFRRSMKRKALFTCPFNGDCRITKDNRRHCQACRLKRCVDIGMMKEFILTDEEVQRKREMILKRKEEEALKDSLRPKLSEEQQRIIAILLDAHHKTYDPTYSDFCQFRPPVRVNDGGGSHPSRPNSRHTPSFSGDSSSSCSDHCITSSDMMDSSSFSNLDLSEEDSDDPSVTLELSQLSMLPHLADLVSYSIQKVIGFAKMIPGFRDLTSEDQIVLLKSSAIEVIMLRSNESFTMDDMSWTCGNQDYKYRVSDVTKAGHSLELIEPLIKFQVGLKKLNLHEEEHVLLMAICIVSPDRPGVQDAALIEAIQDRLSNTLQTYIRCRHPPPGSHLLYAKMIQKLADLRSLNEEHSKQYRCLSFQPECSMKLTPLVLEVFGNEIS
Procedure, shortened: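 RT-PCR/capillary electrophoresis read-out of reporter mRNA induction in transiently transfected HepG2; 24 h dosing; chimeric NR-Gal4 (TRANS format); gain-of-signal fit against DMSO baseline.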

Measured: AC50

E-selectin (Homo sapiens), sequence (P16581 whole entry, looked up): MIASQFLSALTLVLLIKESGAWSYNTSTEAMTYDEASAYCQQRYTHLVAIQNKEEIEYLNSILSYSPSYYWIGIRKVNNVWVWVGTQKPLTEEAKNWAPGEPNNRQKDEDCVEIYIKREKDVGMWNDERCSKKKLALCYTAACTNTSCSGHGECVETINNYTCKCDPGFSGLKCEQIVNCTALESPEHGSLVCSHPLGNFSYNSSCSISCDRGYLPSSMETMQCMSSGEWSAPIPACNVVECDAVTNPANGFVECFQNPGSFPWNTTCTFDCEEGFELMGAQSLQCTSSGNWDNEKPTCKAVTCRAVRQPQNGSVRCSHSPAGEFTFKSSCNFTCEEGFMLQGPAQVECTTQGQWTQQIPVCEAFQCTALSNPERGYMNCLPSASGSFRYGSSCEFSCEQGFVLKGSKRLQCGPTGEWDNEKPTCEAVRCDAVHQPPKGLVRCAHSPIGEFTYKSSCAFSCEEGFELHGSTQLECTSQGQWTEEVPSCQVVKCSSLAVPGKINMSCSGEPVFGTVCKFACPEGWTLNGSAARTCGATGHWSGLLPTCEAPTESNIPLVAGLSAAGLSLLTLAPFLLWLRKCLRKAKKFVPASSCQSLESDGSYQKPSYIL

N[C@@H](Cc1c[nH]c2ccccc12)C(=O)O
not listed: [18] | [19] | [20]
inactive: all other assays above

Nc1nc(Cl)nc2c1ncn2[C@H]1C[C@H](O)[C@@H](CO)O1
active: [18] 38.6 µM | [16] 18.5 µM | [19] 2.65 µM
not listed: [2] | [20]
inactive: all other assays above

CN(C)CCCN(C)CCCN(C)C
active: [1] 23.8 µM
not listed: [2] | [20]
inactive: all other assays above

O=Cc1ccccc1C=O
not listed: [2] | [19] | [20]
inactive: all other assays above

Cc1cc(SC2=C(O)C[C@@](CCc3ccc(N)cc3)(C(C)C)OC2=O)c(C(C)(C)C)cc1CO
not listed: [2] | [19]
inactive: all other assays above

CC(C)NCC(O)c1ccc(O)c(O)c1 (centres undefined)
not listed: [2] | [19] | [20]
inactive: all other assays above

C#CC(O)C(CC)CCCC (centres undefined)
not listed: [2] | [20]
inactive: all other assays above

COc1ccc(C(=O)Nc2nc3ccccc3c(NCc3ccccc3)c2C#N)cc1
active: [10] 8.6 µM | [11] 7.48 µM | [18] 39 µM
not listed: [2] | [19] | [20]
inactive: all other assays above

CCCCC(CC)COC(=O)CCCCCCCC(=O)OCC(CC)CCCC (centres undefined)
not listed: [2] | [18] | [19] | [20]
inactive: all other assays above

O=NO
not listed: [2] | [19]
inactive: all other assays above

CC(=O)OC1CC(C)OC(C)O1 (centres undefined)
not listed: [2] | [18] | [20]
inactive: all other assays above

CCCCCCC(C=O)=Cc1ccccc1
inactive: [4] | [6] | [20] | [11] | [14] | [15] | [16] | [17]
active: [1] 65.6 µM and 39.1 µM | [3] 37.7 µM | [5] 35 µM | [7] 36.7 µM | [8] 30.1 µM | [9] 36.3 µM | [10] 31 µM | [12] 31.1 µM | [13] 31.8 µM

NCCOCCOCCN
not listed: [2] | [18] | [19]
inactive: all other assays above

O=C(O)CN(CC(=O)O)CC(=O)O
not listed: [2] | [19]
inactive: all other assays above

Cc1cc(Cc2ccc(N)c(C)c2)ccc1N
not listed: [2] | [18] | [19] | [20]
inactive: all other assays above
